CYP2C9 act = CYP2C9 (human) activation; P11712; recombinant CYP2C9, luciferin-H conversion, luminescence; stronger effect = higher value; factor 1 = untreated enzyme, 0 = blocked; activation factor at 5 µM; actives 1.4% (n = 96,000); AID 1024;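 active = activation factor of 2 or more for CYP2C9 at a 5 µM dose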;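 note: 0 = sulfaphenazole-blocked wells and 1 = vehicle-only wells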
Target sequence (P11712 whole entry, looked up): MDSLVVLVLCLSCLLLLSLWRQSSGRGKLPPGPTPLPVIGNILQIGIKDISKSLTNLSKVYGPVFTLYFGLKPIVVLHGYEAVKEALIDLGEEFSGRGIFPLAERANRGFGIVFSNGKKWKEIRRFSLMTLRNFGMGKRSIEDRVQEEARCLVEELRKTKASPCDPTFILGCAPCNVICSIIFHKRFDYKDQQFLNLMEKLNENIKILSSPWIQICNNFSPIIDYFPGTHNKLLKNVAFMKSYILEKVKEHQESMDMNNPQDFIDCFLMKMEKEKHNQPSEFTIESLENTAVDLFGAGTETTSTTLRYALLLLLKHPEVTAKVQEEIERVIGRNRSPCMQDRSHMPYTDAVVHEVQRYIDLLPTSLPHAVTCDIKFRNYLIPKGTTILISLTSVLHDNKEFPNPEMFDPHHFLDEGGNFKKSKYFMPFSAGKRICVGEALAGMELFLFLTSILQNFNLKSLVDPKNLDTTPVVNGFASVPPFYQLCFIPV
CYP2C19 inhib = inhibitors of human CYP2C19. P33261. inhibition, % at 5 µM. CYP2C19 Supersomes, luciferin-H EGE luminescence, 30 min. actives 21% (n = 96,000). AID 778;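 active = CYP2C19 inhibition above a set limit at 5 µM in the primary screen, cut at about 50% in these data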;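 note: plate controls were negative control wells for no effect and 2.5 mM tranylcypromine positive control for full effect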
CYP2C9 inh = blocks human cytochrome P450 2C9 | P11712 | CYP2C9 Supersomes, luciferin-H conversion, luminescence | inhibition, % at 5 µM | actives 20% (n = 96,000) | AID 777;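 active = blocking of liver enzyme CYP2C9 beyond about 50% at 5 µM, limit read from the data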
CYP2C19 activ = cytochrome P450 2C19 (human) activation; P33261; recombinant CYP2C19, luciferin-H EGE luminescence; stronger effect = higher value; 0 = fully inhibited enzyme, 1 = untreated enzyme; activation factor at 5 µM; 96,000 tested, under 10 active; AID 1025;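 active = activation factor of at least 2 at 5 µM in the primary screen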;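 note: 0 = wells with 2.5 mM tranylcypromine and 1 = vehicle-only wells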
PTK2B oligo ant = Pyk2 (human) oligomerization antagonism. Q14289. Q293 cells, Pyk2 FERM NanoBiT luminescence; stronger effect = lower value. actives 0.83% (n = 99,000). z-score (the deposit names both 25 µM and 10 µM);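 active = Z-score of -3 or lower, scaled per plate to the spread of control and sample wells; inactive = z-score above -3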;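 note: negative z-score means lost luminescence so less FERM oligomerization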
* marks the source's active call; other numbers are inactive results; . = no result shown. An excerpt weighted towards active compounds, which were near 28% of everything screened.

SMILES | CYP2C9 act | CYP2C19 inhib | CYP2C9 inh | CYP2C19 activ | PTK2B oligo ant
CCCSc1nc(N2CCCC2)c2c(c1C#N)CC(C)(C)OC2 | 0.1 | 57* | 94* | 0.4 | -0.99
CCOC(=O)c1sc2nc[nH]c(=O)c2c1C | 0.9 | 13 | 14 | 0.9 | -0.2
COc1ccc(Br)cc1S(=O)(=O)N(CC(=O)N1CCOCC1)c1ccccc1 | 0.3 | 56* | 68* | 0.4 | 0.93
CC1CCN(C(=O)COc2ccccc2F)CC1 | 1 | 25 | -2 | 0.8 | 0.56
CCn1c(SCC(=O)Nc2nccs2)nnc1-c1ccc(S(=O)(=O)N2CCCCC2)cc1 | 0.5 | 18 | 46 | 0.8 | -0.19
Clc1ccc(Cn2cc(/C=N/n3cnnc3)c3ccccc32)cc1 | 0.6 | 80* | 40 | 0.2 | -0.53
CCOC(=O)N1CCN(C(=O)c2cc3sccc3n2C)CC1 | 1.2 | 86* | -17 | 0.1 | -0.06
O=C(CCN1C(=O)c2ccccc2C1=O)N1CCN(Cc2ccc(Cl)cc2Cl)CC1 | 0.6 | 17 | 43 | 0.8 | 0.24
CCn1c(C(O)c2ccccc2)nc2ccccc21 (stereo not drawn) | 0.8 | 91* | 16 | 0.1 | 0.22
O=S1(=O)CCN(Cc2ccc(Cl)cc2)CC1 | 1.1 | 32 | -5 | 0.7 | -0.61
Cn1c(=O)[nH]c(=O)c2c1nc(N1CCOCC1)n2CC(O)COc1ccc2ccccc2c1 (stereo not drawn) | 0.8 | 30 | 24 | 0.7 | 0.07
COc1ccc(/C=C/C(=O)OC(C)CN2CCOCC2)cc1 (stereo not drawn) | 0.9 | -4 | 14 | 1 | -0.5
COc1ccc(-c2nnc3n2C(C)(C)Cc2cc(OC)c(OC)cc2-3)cc1 | 1.6 | 13 | -63 | 0.9 | .
COc1ccccc1CNC(=O)CCS(=O)(=O)c1cccc2nonc12 | 0.4 | 91* | 59* | 0.1 | 1.1
O=C(Cn1cc2c(n1)CCCC2)Nc1ccccc1Br | 0.3 | 90* | 67* | 0.1 | .
CN(C)C(=O)c1noc2cc([N+](=O)[O-])ccc12 | 1.1 | 3 | -10 | 1 | 0.5
CCOC(=O)N1CCN(S(=O)(=O)c2cc(OCC(=O)NC3CCCCC3)c(C)cc2Cl)CC1 | 0.4 | 54* | 62* | 0.5 | -0.23
CCn1c(=O)cc(SCC(=O)NCc2ccc(C)o2)c2ccccc21 | 2* | 32 | -100 | 0.7 | -0.2
CN1CC(c2ccc(Cl)c(Cl)c2)[C@@]2(COc3ccccc3C2=O)[C@@]12C(=O)Nc1ccccc12 (stereo partly drawn) | 0.2 | -2 | 77* | 1 | -3.4*
N#Cc1cc(-c2ccccc2)cnc1Sc1ccccc1 | 0.2 | 28 | 78* | 0.7 | -1.1
O=C(CCCN1C(=O)c2ccccc2C1=O)NC1CCCCCC1 | 0.6 | 44 | 39 | 0.6 | 0.16
CCOC(=O)c1c(C)oc2ccc(NS(=O)(=O)c3cccs3)cc12 | 0.2 | 64* | 79* | 0.4 | -1.2
CC(=O)C1=C(C)NC(SCC(=O)Nc2nc3ccccc3s2)=C(C#N)C1c1ccc(Cl)cc1 (stereo not drawn) | . | . | . | . | -0.92
COc1cc(-c2nc3c(c(C)nn3-c3ccccc3)c3cc(OC)c(OC)cc23)ccc1O | 0.5 | 38 | 48 | 0.6 | 0.27
Cc1ccc(C(C(=O)NC2CCCCC2)N(Cc2ccco2)C(=O)Cn2cnc3ccccc32)cc1 (stereo not drawn) | . | . | . | . | -1.1
SMILES | CYP2C9 act | CYP2C19 inhib | CYP2C9 inh | CYP2C19 activ | PTK2B oligo ant
COCCCNC(=O)CCN1C(=O)COc2ccccc21 | 1.1 | 0 | -12 | 1 | 1.2
Cc1ccccc1CS(=O)(=O)CCC(=O)N1CCN(c2ccc(N3CCOCC3)nn2)CC1 | 1.1 | -8 | -10 | 1.1 | 0.74
CCOC(=O)N1CCN(C(=O)c2ccc3c(SCC(=O)O)c4c(nc3c2)CCC4)CC1 | 0.7 | 2 | 28 | 1 | .
O=C(NNc1ncc(C(F)(F)F)cc1Cl)c1c(Cl)cccc1Cl | 2.4* | 33 | -142 | 0.7 | -0.5
CCOC(=O)c1[nH]c(CSc2nnc(-c3ccc(OC)cc3)o2)c(C(=O)OCC)c1C | 0.2 | 73* | 85* | 0.3 | 0.19
COC(=O)CC1Oc2ccccc2N(Cc2ccccc2)C1=O (stereo not drawn) | 0.5 | 90* | 55* | 0.1 | .
Cc1ccc2c(c1)nnn2C1CCN(S(=O)(=O)c2ccc(C(=O)N3C(C)CCCC3C)cc2)CC1 (stereo not drawn) | 0.5 | 77* | 50 | 0.2 | -0.91
Cc1ccc(C(=O)COC(=O)C2CC(=O)N(c3nc(-c4ccccc4)cs3)C2)cc1C (stereo not drawn) | 0.1 | 13 | 90* | 0.9 | 1.5
c1ccc(Cn2nnc(-c3ccccc3)n2)cc1 | . | . | . | . | -1.1
CS(=O)(=O)N1CCN(c2ccc([N+](=O)[O-])c(NCCN3CCOCC3)c2)CC1 | 1 | 9 | 3 | 0.9 | -0.66
C/C(=N\NC(=O)CN1CCOCC1)C(C)(C)C | 1.1 | -8 | -9 | 1.1 | 0.05
O=C(c1cccc(F)c1)N1CCN(c2cccc(Cl)c2)CC1 | 0.1 | 94* | 86* | 0.1 | 0.62
Cc1ccc(N2CN=c3s/c(=C\c4ccccn4)c(=O)n3C2)cc1 | 1 | 4 | 1 | 1 | 0.06
O=C(CCc1ccc(S(=O)(=O)N2CCCCC2)cc1)c1nnc(-c2ccccc2)o1 | 0.6 | 74* | 41 | 0.3 | -0.74
COc1ccc(-c2nc(C#N)c(NCc3cccnc3)o2)cc1OC | 0.5 | 32 | 51* | 0.7 | -0.82
COc1ccc(-c2cc(C(=O)NCC(C)C)no2)cc1 | 1 | -3 | 4 | 1 | -0.03
O=C(CCCn1ncn2c(cc3occc32)c1=O)N1CCc2ccccc2C1 | . | . | . | . | 0.31
CCCc1ncc(C(=O)c2ccc(OC)cc2)n1C | 1.3 | 49 | -27 | 0.5 | 0.49
CCCc1cc(C(=O)Nc2cc(C)on2)no1 | 1 | -1 | 1 | 1 | .
Cc1ccc(C)c2nc(SCC(=O)N3CCCc4ccccc43)c(C#N)cc12 | 0.8 | 6 | 25 | 0.9 | 1
N#Cc1nc(-c2ccccc2Cl)oc1N1CCOCC1 | 1.4 | 15 | -39 | 0.9 | 0.18
O=C(O)CSC12CC3CC(C1)CC(C(=O)O)(C3)C2 | 1.1 | -16 | -8 | 1.2 | 0.8
CCOC(=O)CSc1cn2c(n1)CCC2 | . | . | . | . | 1
CCOc1cccc(OCCOCCn2cnc3ccccc3c2=O)c1 | 0.1 | 94* | 86* | 0.1 | 0.92
CCOC(=O)CSC1=C(C#N)C(c2ccc(F)cc2)C(C(C)=O)=C(C)N1 (stereo not drawn) | 0.5 | 42 | 51* | 0.6 | -0.48
SMILES | CYP2C9 act | CYP2C19 inhib | CYP2C9 inh | CYP2C19 activ | PTK2B oligo ant
NC(=O)c1ccccc1NC(=O)/C=C/c1cccc(Cl)c1 | 1.7 | 13 | -72 | 0.9 | -3.2*
CCOc1c(S(=O)(=O)N2CCCC2)ccc(Cl)c1Cl | 1.5 | 93* | -49 | 0.1 | -1.1
CCC1Oc2ccc(C)cc2N(CC(=O)NCCCN2CCN(Cc3ccccc3)CC2)C1=O (stereo not drawn) | 0.9 | 10 | 8 | 0.9 | 2.8
O=C1CCC(/C=C/c2ccccc2)=NN1Cc1ccc(Cl)c(Cl)c1 | 0.3 | 44 | 73* | 0.6 | 1.4
COc1cccc(CSc2nnc(C(F)(F)F)n2Cc2ccc(F)cc2)c1 | 0.4 | 39 | 61* | 0.6 | -0.44
CCOC(=O)c1cc2c(s1)-c1c(C)cccc1OC2 | 0.3 | 89* | 72* | 0.1 | .
O=CN(Cc1ccco1)C1(C(=O)NC2CCCCC2)CCCCC1 | 1.1 | 13 | -10 | 0.9 | 0.77

Compound activity (PubChem BioAssay)
